PubChem BioAssay AID727 (The Scripps Research Institute Molecular Screening Center, 2007)
About 810 (0.84%) of roughly 97,000 compounds were called active. Cut-off read from the data, not from the text of the source: active = inhibition above about 19%; inactive = the rest. The sample as a whole holds a higher share of actives than the screen did.

target: Focal adhesion kinase 1 (Homo sapiens) (UniProt Q05397); assay: human PTK2 enzyme activity blockers – biochemical, primary screen (AID 727); settings: biochemical FAK kinase activity assay; stronger effect = higher value;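 tested at 7 µM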;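 note: 0% = DMSO and 100% = reference compound high control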
Sequence (Q05397 whole entry, looked up): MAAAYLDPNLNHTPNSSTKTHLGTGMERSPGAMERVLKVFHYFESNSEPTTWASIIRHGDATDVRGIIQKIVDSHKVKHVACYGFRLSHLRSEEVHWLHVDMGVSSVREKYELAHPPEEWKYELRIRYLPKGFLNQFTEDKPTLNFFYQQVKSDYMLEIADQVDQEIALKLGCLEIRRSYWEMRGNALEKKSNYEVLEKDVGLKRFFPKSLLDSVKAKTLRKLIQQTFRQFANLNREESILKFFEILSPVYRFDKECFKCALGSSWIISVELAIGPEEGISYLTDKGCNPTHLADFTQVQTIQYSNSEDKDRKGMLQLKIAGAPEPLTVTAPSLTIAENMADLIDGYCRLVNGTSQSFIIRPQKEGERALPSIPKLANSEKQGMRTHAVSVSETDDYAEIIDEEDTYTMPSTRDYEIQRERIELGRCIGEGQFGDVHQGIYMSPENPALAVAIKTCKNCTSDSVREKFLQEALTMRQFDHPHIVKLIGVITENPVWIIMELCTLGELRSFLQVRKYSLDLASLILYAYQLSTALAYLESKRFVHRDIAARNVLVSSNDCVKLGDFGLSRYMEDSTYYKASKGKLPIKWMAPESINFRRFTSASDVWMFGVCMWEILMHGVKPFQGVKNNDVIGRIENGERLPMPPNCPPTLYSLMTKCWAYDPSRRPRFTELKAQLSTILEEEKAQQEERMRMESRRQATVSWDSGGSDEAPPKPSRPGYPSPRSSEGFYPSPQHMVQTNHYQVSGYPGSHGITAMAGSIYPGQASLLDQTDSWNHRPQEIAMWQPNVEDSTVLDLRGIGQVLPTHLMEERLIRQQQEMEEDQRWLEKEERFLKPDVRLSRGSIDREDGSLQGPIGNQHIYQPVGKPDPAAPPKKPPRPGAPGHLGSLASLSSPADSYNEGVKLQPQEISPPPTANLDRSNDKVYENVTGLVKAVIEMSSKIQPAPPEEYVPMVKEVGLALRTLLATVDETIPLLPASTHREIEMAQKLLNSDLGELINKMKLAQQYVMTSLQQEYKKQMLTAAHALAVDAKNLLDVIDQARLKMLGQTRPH

inhibition, active:
CCc1ccccc1NC(=O)CSc1nnc([C@@H](NC(=O)OC(C)(C)C)C(C)CC)o1 (stereo partly specified) 25.9%
Cn1c(CCN2CCCCCC2)nc2cc(NC(=O)Nc3ccccc3)ccc21 22.2%
Cn1cccc1C(=O)Nc1nccs1 25.5%
COC(=O)c1c(NC(=O)CSc2nncs2)sc2c1CCCCC2 19.5%
Cc1cc(NC(=O)c2cnn3cccnc23)n(-c2ccccc2)n1 20.4%
CCn1nnnc1SCC(=O)c1ccc(C)cc1C 21.8%
Oc1ccccc1/C=N/n1c(-c2cccs2)n[nH]c1=S 29.4%
COc1cc(N=Cc2c(O)[nH]c3ccccc23)cc(OC)c1OC 73.4%
CCc1ccc2nc3sc(C(=O)Nc4nnc(CC)s4)c(N)c3cc2c1 33.3%
Cc1ccc(-c2nn(C(C)(C)C)c3ncnc(N)c23)cc1 38.8%

inhibition, inactive:
COc1cccc(/C=N/NC(=O)C(=O)N2CCCC2)c1 -2.37%
COc1cc(C2CC(=O)c3cnc(NC(C)=O)nc3C2)cc(OC)c1OC (stereo unspecified) 0.08%
CCOC(=O)C1=C(CN2CCc3ccccc32)NC(=O)NC1c1cc(C)ccc1C (stereo unspecified) 4.94%
Cc1cccc(-n2nc3c(c2NC(=O)c2ccc(Br)o2)CSC3)c1C -10.1%
COc1cc(OC)c(NC(=O)c2ccc(Br)o2)cc1Cl 2.86%
Cc1nonc1NC(=O)c1ccccc1Br -1.88%
O=c1c2c(nc3nc[nH]n13)CCC2 -0.92%
O=C(Nc1ccc(F)c(Cl)c1)C1CCN(S(=O)(=O)c2cccnc2)CC1 5.16%
CC(C)(C)C(=O)Cn1c(NCCO)nc2ccccc21 1.69%
C=C(C)CNC(=S)/N=c1\scc(C)n1CC -6.21%
CCCSc1nsc(N)n1 -4.41%
CCCCC(C(=O)OCC(=O)c1ccc(OC)cc1)N1C(=O)c2ccccc2C1=O (stereo unspecified) 0.79%
N=c1c2c3c(sc2nc2n1CCCCC2)CCCC3 0.27%
COc1ncnc2sc3c(c12)CCCC3 3.78%
CCC(C)(C(=O)NC1CCCCC1)N(C)C(=O)c1ccc2c(c1)OCO2 (stereo unspecified) -1.51%
CCN(CC)S(=O)(=O)c1cccc(C(=O)Nc2ccccc2)c1 7.09%
CCOC(=O)c1c(NC(=O)CSc2nnc(C)c(=O)[nH]2)sc2c1CCC2 -5.37%
CSc1ccccc1C(=O)Nc1cccc(C(C)=O)c1 2.46%
NC(=O)c1ncc(C(F)(F)F)cc1Oc1ccc(F)cc1 1.7%
CCOc1ccc(N=Cc2c(O)n(-c3cccc(C)n3)c(=O)c3ccccc23)cc1 -4.03%
Cc1cccc(N(C(=O)Cc2cccs2)C(C(=O)NC2CCCC2)c2ccsc2)c1 (stereo unspecified) 2.56%
O=C(CSc1nc2cccnc2n1Cc1ccccc1)N1CCc2ccccc21 1.41%
COC(=O)c1ccc(NC(=O)C23CC4CC(C2)CC(n2cnc(Cl)n2)(C4)C3)cc1 2.71%
Cc1ccc(/C=N\n2c(-c3ccccc3)n[nH]c2=S)s1 0.69%
COc1cccc(C(=O)NNC(=O)c2ccccc2Br)c1 -3.7%
CN(C)CCNC(=O)Nc1cccc(Cl)c1Cl -0.62%
Cc1ccc(/C=N/NC(=O)Cn2nc(C)c(Br)c2C)o1 -0.29%
O=C(c1ccc(Cl)c(Cl)c1)N1CCCC1 -2.15%
COc1ccc(-c2[nH]nc(-c3ccccc3)c2-c2nc3ccccc3[nH]2)cc1 -5.4%
CC(C)N1C(=S)SC(C)(C)C1n1oc(=O)n(-c2ccc(Cl)c(Cl)c2)c1=O (stereo unspecified) 1%
CCOC(=O)CSc1nc2ccc(C)cc2[nH]1 -1.86%
O=[N+]([O-])c1ccccc1NCc1ccc(Cl)cc1 1.41%
Cc1cccc(N2CCN(C(=O)CN(C)S(=O)(=O)c3ccc4c(c3)CCC(=O)N4)CC2)c1C 4.5%
S=c1[nH]nc(-c2ccco2)n1/N=C/c1ccc(Br)s1 15.6%
Cc1[nH]n(-c2ccc([N+](=O)[O-])cc2)c(=O)c1C=NCCN1CCN(C(=O)c2ccccc2F)CC1 6.47%
CC1CCN(C(=O)c2cc3nc(C4CC4)cc(C(F)(F)F)n3n2)CC1 0.8%
Cc1ccc(S(=O)(=O)N(CC(=O)N/N=C/c2ccc(F)cc2)c2cccc3cccnc23)cc1 3.64%
Cc1[nH]c2ccccc2c1C(=O)COC(=O)C(C)C -1.84%
O=C(Nc1cccc2ncccc12)c1ccc(-c2ccc(Cl)cc2Cl)o1 9.2%
COCCOC(=O)c1sc(=S)n(CCOC)c1N 0.4%
c1ccc(CSc2nnc(-c3ccco3)n2Cc2ccccc2)cc1 -5.27%
Cc1cccc(Nc2ccccc2C(=O)NCc2ccco2)c1C -0.25%
Cc1nn(C)cc1CNC(=O)Nc1ccc(Cl)cc1 0.55%
C=CCNc1nc(N)c(C(=C(C#N)C#N)c2ccccc2)s1 9.82%
CC(c1ccccn1)N(CCN(C)C)C(=S)Nc1ccccc1F (stereo unspecified) -1.18%
CCCc1ccc(OCc2ccc(C(=O)N/N=C/c3cccc([N+](=O)[O-])c3)o2)c(OC)c1 1.02%
Brc1ccc(/C=N/N2CCN(C3c4ccccc4-c4ccccc43)CC2)s1 -1.5%
Cc1cccn2c(=O)c3cc(C#N)c(=O)n(CCCN4CCOCC4)c3nc12 2.6%
Cc1cc(=O)oc(C)c1C(=O)N1CCCCC1 -3.95%
Cc1nc(NNC(=O)c2ccccc2)cc(-c2ccccc2)n1 -0.62%
CCN1CCN(C(=O)C2(NC(=O)Nc3cccc(F)c3)CCCCC2)CC1 -0.58%
Cc1nnc2sc(-c3ccco3)nn12 0.33%
O=C(CSc1nc2[nH]ncc2c(=O)n1-c1ccccc1)N1CCCc2ccccc21 0.8%
COc1ccc(OCCCC(=O)Oc2ccc(OC)cc2)cc1 0.13%
COc1ccc(C)cc1N(C)C(=O)c1coc(=O)c2ccccc12 1.58%
CCOC(=O)CC(=O)CSc1nc(-c2ccccc2)cc(-c2ccc(Cl)cc2)c1C#N -8.83%
CCCC(C)C(=O)Nc1ccc(NC(C)=O)cc1 (stereo unspecified) 0.18%
OC(CN=c1sc2ccccc2n1CC(O)COc1ccccc1)COc1ccccc1 (stereo unspecified) 0.61%
O=C(Cc1ncc(C(F)(F)F)cc1Cl)Nc1cccc(Br)c1 -7.54%
CC(C)CC[n+]1ccn(C2=C([O-])c3ccccc3C(=O)/C2=N\S(=O)(=O)c2ccccc2)c1 0.45%
O=c1c2ccccc2nc2n1C(CSCc1ccccc1)CS2 (stereo unspecified) 7.02%
CCc1ccc(CNC(=O)C2CC(=O)N(CCc3ccc(C)cc3)C2)cc1 (stereo unspecified) -1.09%
CCOc1ccc(C(O)Cn2c(=N)n(CCN3CCCCC3)c3ccccc32)cc1 (stereo unspecified) 0.54%
CCOC(=O)c1sc2nc(SC)nc(-c3ccccc3)c2c1N 2.16%
CCCNC(=S)N1CCC(NC(=O)C23CC4CC(CC(C4)C2)C3)CC1 0%
Nc1nc(SCc2ccccc2Cl)n[nH]1 1.47%
Nn1c(Cc2cccc3ccccc23)nnc1SCC(=O)N1CC(=O)Nc2ccccc21 -1.43%
CCCNC(=O)Nc1ccccc1C(=O)Nc1ccc(OC)cc1 4.85%
COc1ccc(C2Nc3ccccc3C(=O)N2Cc2ccccc2)cc1Cn1nnc2ccccc21 (stereo unspecified) 1.35%
Cc1ccccc1OC(=O)Cn1c(C(F)(F)F)nc2ccccc21 -3.25%
CN(C)/C=C(\C#N)C(=O)c1cccnc1Oc1ccc(F)cc1F -5.85%
FC(F)(F)c1cccc(NC(=S)Nc2cccc(Cl)c2)c1 -0.91%
O=c1c2ccccc2c(-c2ccc(F)cc2)nn1-c1ccc(C(F)(F)F)cc1 -9.67%
COc1ccc(N/N=C2/CCCCC2=O)cc1 -0.48%
CS(=O)(=O)Nc1cccc(C2=NN(S(=O)(=O)c3ccccc3)C(c3cccs3)C2)c1 (stereo unspecified) 1.03%
CC(CNc1ccc([N+](=O)[O-])cc1)NC(=O)c1ccccc1Br (stereo unspecified) 1.61%
O=C(Nc1ccc(Cl)cn1)c1cnn2cccnc12 5.62%
CCN(CC)S(=O)(=O)c1ccc(N(C)Cc2ccc(C(F)(F)F)cc2)nc1 -0.16%
CCC(=O)Nc1ccc2c(c1)nc(CCN1CCN(C)CC1)n2C -1.8%
COc1ccc(-c2oc3ncn(Cc4ccco4)c(=N)c3c2-c2ccc(OC)cc2)cc1 3.43%
Cc1cccc(NC(=S)N2CCC(c3nc4ccccc4s3)CC2)c1 0.28%
CC(=C1C(=O)c2ccccc2C1=O)N1CCN(c2ccccn2)CC1 -0.27%
CCn1c(CNC(=O)c2ccccc2)nnc1SCC(=O)N1CCN(c2ccccc2)CC1 1.01%
Cc1ccc(C(c2nnnn2CS(=O)(=O)c2ccc(C)cc2)N2CCC(C)CC2)cc1 (stereo unspecified) -7.49%
Cc1ccc(C(=O)OC2=CC(=O)CC(C)(C)C2)cc1 1.07%
Cn1c2ccccc2n2c(=O)c(=O)n(CC(=O)c3ccc(F)cc3)nc12 -3.16%
